Screening data: PubChem, National Center for Advancing Translational Sciences (NCATS)
GAA inhib: alpha-glucosidase (human) inhibition. P10253. purified human GAA, 4-MU-alpha-glucoside fluorescence. Potency, µM (series often up to 76.9 µM), without a hit: at the highest dose activity change, negative = inhibition, most hits filed as inhibitors. 200,000 compounds, 0.005% hits. AID 1466;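 note: potency is the fitted concentration of half-maximal effect; plate controls were uninhibited enzyme wells for no effect and no-enzyme background for full effect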
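Fluorogenic assay: 4 nM human alpha-glucosidase with 400 uM 4-methylumbelliferyl-alpha-D-pyranoside in 50 mM citrate/phosphate, 0.005% Tween-20, pH 5.0, 20 min at room temperature. Compounds tested up to 77 uM; AC50 from Hill fits.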
GLA inh pH 4.5: blocks human alpha-galactosidase A at pH 4.5. P06280. purified enzyme, 4-MU-alpha-Gal fluorescence, pH 4.5. activity change, negative = inhibition, % at 105 µM. 230,000 tested, under 10 active. AID 1467;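 note: 0% = full activity with enzyme and -100% = basal without enzyme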
Target sequence (P06280 whole entry, looked up): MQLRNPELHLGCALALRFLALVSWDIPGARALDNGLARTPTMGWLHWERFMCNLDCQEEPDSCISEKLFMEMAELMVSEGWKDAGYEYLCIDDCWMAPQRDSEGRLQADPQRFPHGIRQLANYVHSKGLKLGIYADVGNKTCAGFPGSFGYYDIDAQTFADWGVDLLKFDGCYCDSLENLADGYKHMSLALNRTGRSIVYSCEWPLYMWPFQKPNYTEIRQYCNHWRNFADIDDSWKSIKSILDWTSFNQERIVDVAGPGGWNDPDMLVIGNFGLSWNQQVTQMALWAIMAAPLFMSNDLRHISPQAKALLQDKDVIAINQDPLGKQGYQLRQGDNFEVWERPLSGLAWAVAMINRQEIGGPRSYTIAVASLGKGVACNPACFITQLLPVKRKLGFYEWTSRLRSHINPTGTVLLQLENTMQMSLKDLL
GLA spleen mod: alpha-galactosidase A (human) modulation | P06280 | human spleen homogenate, 4MU-alpha-Gal fluorescence, 40 min | Potency, µM (highest dose often 80 µM), for the others: at the highest dose activity change, negative = inhibition, most hits filed as inhibitors | 240,000 compounds, 0.008% hits | AID 2107;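 note: potency is the fitted concentration of half-maximal effect; 0% = enzyme with vehicle and -100% = no enzyme basal signal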
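Human spleen homogenate (1 ug) was the enzyme source, with 4-methylumbelliferyl-alpha-D-galactopyranoside (1 mM final) in pH 5.0 citrate buffer with 0.01% Tween-20. Compounds were titrated; after 40 min at 37C, NaOH/glycine stop, 4-MU fluorescence read; AC50 from Hill fits.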
GAA glycogen mod: alters human alpha-glucosidase cleavage of glycogen; P10253; recombinant GAA, glycogen substrate, Amplex Red glucose oxidase fluorescence; Potency, µM (top dose mostly 76.4 µM), for the others: at the highest dose activity change, negative = inhibition, actives largely listed as inhibitors; 300,000 compounds, 0.38% hits; AID 2100;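 note: potency is the fitted concentration of half-maximal effect; 0% = full enzyme reaction and -100% = no-enzyme basal signal; the screen sought inhibitors and activators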
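Recombinant enzyme (4 nM final) with compounds titrated up to 77 uM and bovine liver glycogen (30 ug) in citrate pH 5.0, 0.01% Tween-20, 37 C 40 min. Released glucose detected by Amplex Red/glucose oxidase (Ex 573/Em 610); AC50 from Hill fits.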
GAA spleen mod: inhibits or activates alpha-glucosidase in human spleen homogenate. P10253. human spleen homogenate, 4-MU-alpha-glucoside fluorescence. Potency, µM (doses to about 79.9 µM), inactives show at the highest dose activity change, negative = inhibition, hits mostly inhibitors. 240,000 compounds, 0.006% hits;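 note: potency is the fitted concentration of half-maximal effect; 0% = enzyme with vehicle and -100% = no enzyme basal signal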
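AC50 values come from Hill-equation fits of concentration-response data, normalized to no-enzyme and full-activity controls. Enzyme source: 1 ug human spleen homogenate; 1 mM fluorogenic 4-MU glucoside, pH 5.0 citrate buffer, 37 C, 40 min.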
* = called active by the depositor; ? = inconclusive; · = no result shown; [ ] = dose if it differs, or a comment. Compounds with a hit are over-represented: about 0.4% of the library has one in this group of screens. Calls come from the whole dose curve; as a rule, active = well fitted curve in the direction sought with a large enough effect; inconclusive = small, poorly fitted or top-dose-only effect, or another doubt; inactive = no such curve, though single readings can be large; an effect the other way counts as inactive or inconclusive.

SMILES	GAA inhib	GLA inh pH 4.5	GLA spleen mod	GAA glycogen mod	GAA spleen mod
COc1cc(C2c3sc(=O)[nH]c3SC3C(=O)N(c4ccc(C)cc4)C(=O)C32)ccc1O (centres undefined)	-9%	1	-4%	11µM*	-1%
CCOc1ccc(S(=O)(=O)Nc2ccccc2SC)cc1	-6%	-5	-7%	1%	-6%
CCOC(=O)c1[nH]c2ccc(OC)cc2c1NS(=O)(=O)c1ccc(OC)cc1OC	-1%	2	-6%	13µM*	-11%
CCc1ccc(C(=O)N2CCC(c3nc(-c4ccc(S(=O)(=O)N5CCCC5)cc4)no3)CC2)cc1	·	·	·	-7%[76.3 µM]	·
Cc1ccc(Nc2nc(C)c(NC(=O)c3ccc(C)cc3)c(Nc3ccc(C)cc3)n2)cc1	·	·	·	-12%[76.3 µM]	·
COCCCNc1nc2c([nH]1)c(=O)[nH]c(=O)n2C	-4%	·	3%	?	-3%
Cc1nonc1C(=O)N/N=C/c1ccc(O)c(O)c1	0%	5	0%	7.9µM*	-6%
Cc1nc2sc(C(N)=O)c(N)c2c(-c2ccc(Br)cc2)c1C(=O)Nc1ccc(Cl)cc1	·	·	·	-6%[76.3 µM]	·
COc1cccc(CNc2ccc(S(=O)(=O)Nc3nccs3)cc2)c1O	-6%	11	9%	5.6µM*	3%
COc1cc(C2Nc3cccc4cccc(c34)N2)ccc1O	·	·	·	3%[76.3 µM]	·
O=C(/C=C\c1ccc(O)c(O)c1)O[C@@H]1C[C@](O)(C(=O)O)C[C@@H](O)[C@@H]1O	·	-4	14%[29.1 µM]	·	2%[29.1 µM]
O=C(NC1(C(F)(F)F)N=C(c2ccccc2)N(C2CCCCC2)C1=O)c1ccc(F)cc1 (centres undefined)	·	·	·	9%[76.3 µM]	·
O=S(=O)(NCc1ccco1)c1cccc(S(=O)(=O)N2CCOCC2)c1	-5%	9	2%	-2%	1%
CC(C)N1C(=O)C(O)(c2c[nH]c3ccccc23)c2ccccc21 (centres undefined)	·	·	·	-5%[76.3 µM]	·
CCOC(=O)c1[nH]c2ccc(OC)cc2c1NC(=S)N1CCN(c2ccccc2OC)CC1	3%	7	8%	4µM*	-7%
Oc1ccc(-c2nc3cnccn3c2Nc2ccc3c(c2)OCCO3)cc1	3%[15.4 µM]	3	-5%	16µM*	-3%
CCOC(=O)c1[nH]c2ccc(OC)cc2c1NC(=S)N1CCN(C(=O)OCC)CC1	1%	2[21.1 µM]	-1%	?	-4%
CCc1ccc(-c2cn3c(n2)sc2cc(C(=O)NCCC4=CCCCC4)ccc23)cc1	·	·	·	13%[76.3 µM]	·
Cc1ccc(CNC(=O)CCN2C(=O)COc3ccc(C)cc32)cc1	·	·	·	11%[76.3 µM]	·
O=C1CC(Nc2ccc(N3CCOCC3)cc2)C(=O)N1c1cccc(C(F)(F)F)c1 (centres undefined)	-2%	2	4%	25µM*	-1%
COc1cccc(N2C(=O)CC(Nc3ccc(N4CCOCC4)cc3)C2=O)c1 (centres undefined)	0%	2	8%	3.5µM*	-7%
CCOC(=O)c1oc2c(O)c(O)ccc2c(=O)c1-c1nncn1-c1ccccc1	-12%	-8	0%	35µM*	-6%
CC(=O)Nc1nonc1NC(C)=O	-10%	-1	-3%	-4%	-5%
CCCCN(Cc1ccccc1)S(=O)(=O)c1ccc2c(c1)CC(C)N2C(=O)CC (centres undefined)	·	·	·	-16%[76.3 µM]	·
Cc1cccc(NNC(=O)C2CCC2)c1	·	2	12%	7.9µM*	-1%
COc1cccc(CNS(=O)(=O)c2ccc(S(=O)(=O)N3CCCC3)cc2)c1	1%	-13	2%	5µM*	1%
O=c1c(O)c(-c2ccccc2O)oc2cc(O)cc(O)c12	·	·	6%	·	3%
COc1ccc(S(=O)(=O)Nc2cc3c(cc2NCc2ccccc2)n(C)c(=O)n3C)cc1	·	·	·	10µM*	·
Cc1ccc(N2C(=O)C(CC(=O)Nc3ccc(F)cc3)N(CCC3=CCCCC3)C2=O)cc1 (centres undefined)	·	·	·	4%[76.3 µM]	·
O=C1OCC(CO)(CO)N=C1NNc1ccccc1[N+](=O)[O-]	·	-2	-4%	?	-15%
